These results are taken from PubChem BioAssay (EPA / NIEHS).

Activity calls are given as the source filed them. The calls were made as follows: active = hit-call score of the fitted dose curve at least 0.9, where 1 is the maximum; inactive = score below 0.9.

By AC50 is commonly meant the concentration giving half of the maximal activity seen.

Chain of Hypoxia-inducible factor 1-alpha (Homo sapiens) (Q16665 whole entry, looked up): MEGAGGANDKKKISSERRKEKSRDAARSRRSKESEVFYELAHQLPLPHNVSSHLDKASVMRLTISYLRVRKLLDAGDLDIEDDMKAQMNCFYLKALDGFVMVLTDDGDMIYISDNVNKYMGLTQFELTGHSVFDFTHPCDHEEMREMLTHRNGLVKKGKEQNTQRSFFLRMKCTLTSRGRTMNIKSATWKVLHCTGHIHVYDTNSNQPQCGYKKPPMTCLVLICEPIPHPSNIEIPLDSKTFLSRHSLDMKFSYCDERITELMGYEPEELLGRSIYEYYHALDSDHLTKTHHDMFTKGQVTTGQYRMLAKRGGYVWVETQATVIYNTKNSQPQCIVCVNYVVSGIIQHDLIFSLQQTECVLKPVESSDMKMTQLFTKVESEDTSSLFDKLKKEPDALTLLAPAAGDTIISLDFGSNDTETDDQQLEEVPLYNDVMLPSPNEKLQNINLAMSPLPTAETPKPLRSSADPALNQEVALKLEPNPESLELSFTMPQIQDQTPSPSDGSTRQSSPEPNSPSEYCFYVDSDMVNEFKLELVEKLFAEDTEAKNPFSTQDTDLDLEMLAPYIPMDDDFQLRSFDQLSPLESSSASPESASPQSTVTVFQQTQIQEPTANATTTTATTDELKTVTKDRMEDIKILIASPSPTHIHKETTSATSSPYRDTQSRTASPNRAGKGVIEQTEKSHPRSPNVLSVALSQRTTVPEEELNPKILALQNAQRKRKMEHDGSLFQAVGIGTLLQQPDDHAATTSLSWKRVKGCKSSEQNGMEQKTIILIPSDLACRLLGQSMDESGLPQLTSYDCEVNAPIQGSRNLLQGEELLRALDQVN

Read-out in the test: Hypoxia-inducible factor 1-alpha (Homo sapiens) (UniProt Q16665)
Put plainly: LTEA_HepaRG_HIF1A: Life Technologies and Expression Analysis (LTEA) Assay for Hypoxia-inducible factor 1 (HIF1A) Trancription factor using HepaRG (AID 2283503).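 Also: HIF1A transcript by TaqMan qRT-PCR normalized to ACTB GAPDH and POLR2A.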 The settings on record: mRNA level, 48 h; actives raise or lower the signal. The method, then: LTEA_HepaRG is a cell based, multiplexed-readout assay that uses HepaRG, a human liver cell line, with measurements taken at 48 hours after chemical dosing on a 96-well plate.LTEA_HepaRG_HIF1A is one of 102 assay component(s) measured in the LTEA HepaRG cell culture assay. It is a marker of Cell proliferation, survival, death.Data from the assay component LTEA_HepaRG_HIF1A was analyzed into 1 endpoint. This assay endpoint, LTEA_HepaRG_HIF1A, was analyzed with bidirectional fitting relative to DMSO as the negative control and baseline of activity. Using a type of inducible reporter, measures of mRNA induction for gain or loss-of-signal activity can be used to understand regulation of transcription factor activity. To generalize the intended target to other relatable targets, this assay endpoint is annotated to the dna binding intended target family, where the subfamily is basic helix-loop-helix protein.
A total of 1060 chemcials from the ToxCast library were tested in eight-point concentration-response experiments. Cell culture and cytotoxicity assays were conducted at Thermo Fisher Scientific's Custom Services facility (Madison, WI). A single lot of human HepaRG cells (Thermo Fisher Scientific, Frederick, MD) was used for the cell culture experiments. 96-well format collagen type I coated plates of human HepaRG cells were prepared using established methods. Briefly, cryopreserved HepaRG cells were thawed, plated at a density of approximately 100,000 cells/well in HepaRG Thaw, Plate, and General Purpose media (HPRG770, Thermo Fisher Scientific), and incubated for 48 hours. 0.5% DMSO was selected as vehicle control to balance the requisite need of DMSO in HepaRG cultures to maintain differentiation (for example, baseline metabolism, proportions of hepatocytes vs. cholangiocytes), while enabling further hepatic receptor pathway activation (for example, PXR and CAR) in response to chemical exposure. 48 hours after plating, the culture medium was replaced with HepaRG Serum-Free Incudtion Media. Cells were exposed to each test chemical in duplicate and maintained in CO2 incubators for another 48 hours. Chemical plates were thawed to room temperature and 200x concentrations of treatment groups were prepared. 8-point conentration-reponse curves were made with the highest exposure at 100 uM, followed by half-log dilutions, all in 0.5% DMSO. Each test plate contained variouse controls, induction positive controls (1mM phenobarbital), cytotoxicity positive controls ([…] aflatoxin B1), vehicle controls (0.5% DMSO), and total lysis controls (0.5% DMSO). Cell morphology images were taken using an Essen IncuCyte FLR automated microscope, with six 96-well plates imaged in about 24 minutes. Images were captured and exported and JPEG files. Spent culture media was transfered to black-well plates for the LDH assay, and remaining media was sorted at -80 C for later use. Cells were treated with RLT buffer and frozen until shipped for gene expression analysis. Total RNA was isolated from the cell suspension in 75 uL of Buffer RLT (Qiagen, Germantown, MD 20874) by Quintiles/Expression Analysis (Durham, NC) using a custom isolation procedure. Total RNA from each plate well was transferred to a preamplification plate. Fluidigm's 96.96 Dynamic ArrayTM (Fluidigm, Amsterdam, the Netherlands) technology was used for gene expression analyses by quantitative reverse transcription polymerase chain reaction (qRT-PCR, performed by Quintiles/Expression Analysis, Durham, NC)89. Standard TaqManTM Assays (Applied Biosystems/ThermoFisher Scientific, Foster City, CA) were used to assess the expression of 93 genes selected based on their selectivity and sensitivity to important hepatic receptors known to be modulated by environmental chemicals; importance in human hepatocyte functionality; and hepatotoxicity. […]
Turning to `Nc1ccc(Cc2ccc(N)cc2)cc1`, the molecule was called inactive.

`N#CC(Br)Br`: the outcome was inactive.

Consider `COc1cc(C=O)cc2c1[C@H](COC(N)=O)[C@]1(OC(C)=O)ON2C[C@H]2[C@@H]1N2C(C)=O`, for which the AC50 is 3.94 µM (active).

On to `C[N+](C)(C)CC1CO1` (stereo not given), for which the outcome was inactive.

Consider `COC(=O)Nc1nc2ccccc2[nH]1`, for which the result was inactive.

Take `CCC(C)c1ccc(O)cc1` (stereo not given): the result was inactive.

As for `N#CC(Br)(Br)C(N)=O`, the result was inactive.

Take `C=CCc1ccc2c(c1)OCO2`: the outcome was inactive.

Regarding `Brc1ccc(Oc2ccccc2)cc1`, the call was inactive.

For the molecule `CCCCCOC(=O)c1ccccc1C(=O)OCCCCC`, the outcome was inactive.

Regarding `C[C@]12C=CC3=C4CCC(=O)C=C4CC[C@H]3[C@@H]1CC[C@@H]2O`, the outcome was inactive.

Regarding `Cc1ccc(N)cc1`, the result was inactive.

With `O=Cc1ccco1`, the molecule was called inactive.

As for `CC(C)(C)OOC(=O)c1ccccc1`, the result was inactive.

Take `Clc1ccc(Cl)c(Cl)c1`: the molecule was called inactive.

For `CCCCC(CC)COC(=O)c1ccc(C(=O)OCC(CC)CCCC)c(C(=O)OCC(CC)CCCC)c1` (stereo not given), the call was inactive.

`CCNS(=O)(=O)C(F)(F)C(F)(F)C(F)(F)C(F)(F)C(F)(F)C(F)(F)C(F)(F)C(F)(F)F`: the outcome was inactive.

Take `O=C(Nc1ccccc1)c1ccccc1I`: the call was inactive.

Consider `Cc1ccc(N)c(N)c1`, for which the call was inactive.

Take `O=[N+]([O-])C(Br)(CO)CO`: the outcome was inactive.

Turning to `CCCSC(=O)N(CCC)CCC`, the result was inactive.

As to `c1ccc(NNc2ccccc2)cc1`, the result was inactive.

Regarding `CCCCCCCCCCCCCN1CC(C)OC(C)C1` (stereo not given), the call was inactive.

`COC(=O)c1ccccc1N`: the molecule was called inactive.

Turning to `O=[N+]([O-])c1ccc(Oc2ccc(Cl)cc2Cl)cc1`, the molecule was called inactive.

As to `Clc1ccccc1Cl`, the molecule was classed as inactive.

Take `ClC1=C(Cl)[C@]2(Cl)[C@H]3[C@H]([C@@H]4C=C[C@H]3C4)[C@@]1(Cl)C2(Cl)Cl`: the result was inactive.

As to `Oc1ccccc1Cl`, the call was inactive.

As to `c1ccc(C2CO2)cc1` (stereo not given), the outcome was inactive.

As to `Cc1cccc(N)c1N`, the molecule was classed as inactive.

For the molecule `CCN(CC)CCO`, the call was inactive.

As to `c1ccc2c(c1)oc1ccccc12`, the result was inactive.

On to `Cc1cc(N=Nc2ccccc2C)ccc1N`, for which the half-maximal activity concentration (AC50) is 7.09 µM (active).

With `O=C(N[C@H](c1ccccc1)[C@@H]1CN2CCC1CC2)c1c(Cl)ccc(C(F)(F)F)c1Cl`, the result was inactive.

With `ClCCOCCCl`, the molecule was called inactive.

Turning to `[As]#[In]`, the call was inactive.

Turning to `CC(C)(C)C(O)(CCc1ccc(Cl)cc1)Cn1cncn1` (stereo not given), the molecule was classed as inactive.

Regarding `Nc1ccc(Cl)cc1N`, the concentration at half-maximal activity (AC50) is 19.7 µM (active).

On to `CCOC(=O)[C@]1(c2ccccc2)Oc2ccccc2[C@@H]1N`, for which the concentration at half-maximal activity (AC50) is 82.2 µM (active).

Turning to `CS(=O)(=O)NC(=O)c1cc(Oc2ccc(C(F)(F)F)cc2Cl)ccc1[N+](=O)[O-]`, the molecule was called inactive.
